A short description of assay [1]: reducers of endogenous Her2 protein level, primary screen, SKBR3 breast tumor cells, AlphaScreen, ATP viability (AID 461;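 active means Her2 level under about 52% in both replicate screens, with viability over 70% of control, limit read from the data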;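 on Her2 level: lower value means less Her2 protein in the cells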;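 on viability: percent of carrier control wells set as 100% viability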). The conditions noted are these: 18-24 h, measured here: SKBR3 viability, ATP luminescence, at 10 µM. A general note: Alpha assays give light when donor and acceptor beads are brought close together.
Assay [2] has as its target Receptor tyrosine-protein kinase erbB-2 (Homo sapiens) (UniProt P04626). The description is as above. The note with it: 18-24 h, at 10 µM, stronger effect = lower value.
A short description of assay [3]: SK-BR-3 cell growth inhibitors, pilot screen, 24 h, human (AID 572;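 active means viability at or below 10% of carrier control in both of two separate runs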;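 further: compound exposure lasted between 18 and 24 h rather than exactly 24 h; 100% = carrier-treated control wells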). The conditions noted are these: SK-BR-3 viability, CellTiter-Glo luminescence, at 10 µM, stronger effect = lower value.
Assay [4] in a line: HUVEC growth inhibition – cell-based, human, primary screen (AID 575;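 active means viability at or below 30% in both replicate assays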;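 further: 100% = median of untreated cell wells with 0.1% DMSO on each plate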). The note with it: HUVEC proliferation, CellTiter-Glo luminescence, 72 h; at 10 µM; stronger effect = lower value. (In general: In ATP-based viability assays light output follows the ATP content of the culture.)
Assay [5] can be described thus: growth inhibitors of H69AR lung tumor, primary screen, human, duplicate replicates (AID 580;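 active means viability at or under a set limit in both replicates, limit being median viability minus 3 SD, cut at about 48% in these data, passing the limit was not always enough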;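 further: 100% = mean luminescence of untreated wells and 0% = no signal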). The conditions noted are these: H69AR lung tumor cells viability, ATP luminescence, 72 h; at 10 µM; stronger effect = lower value.
A short description of assay [6]: reversal of MRP1-mediated doxorubicin resistance, pilot screen, H69AR cells, doxorubicin co-treatment (AID 601;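 active means viability loss from added drug above about 55%, and viability with drug at most 40%, in both replicates, limit read from the data, passing the limit was not always enough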). The note with it: CellTiter-Glo, 72 h, at 10 µM; for differential viability (reversal): stronger effect = higher value.
A short description of assay [7]: 384-well plate pilot, post-Golgi transport modulator project, inhibition of yeast transport mutant growth (AID 636; in the data active means inhibition above about 31%). The note with it: absorbance 615 nm, about 18 h, stronger effect = higher value.
The nature of assay [8]: growth suppression of yeast trafficking mutant, preliminary HTS, modulators of trafficking downstream of Golgi apparatus project, 1536-format plate, OD 615 nm (AID 637; in the data active means inhibition above about 30%). The note with it: yeast transport mutant growth, absorbance 615 nm, 18 h; stronger effect = higher value.
Assay [9] in a line: OD615 S. cerevisiae growth inhibition, permissive medium, pilot counter-assay, permissive growth control for S. cerevisiae lifespan shortening project (AID 705;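 active means growth inhibition above 25% in both replicates, a cutoff set 3 SD above the mean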). The conditions noted are these: OD615, 24 h, at 10 µM, stronger effect = higher value.
Assay [10] is described as follows: Restrictive medium S. cerevisiae growth inhibition, OD615, pilot screen of yeast lifespan reduction project, restrictive growth control (AID 706;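 active means growth inhibition above a set limit, 3 SD over mean compound inhibition, in both replicates, cut at about 43% in these data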;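 further: modified DeaD lifespan yeast strain shifted to restrictive glucose medium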). The conditions noted are these: OD615, 48 h, at 10 µM, stronger effect = higher value.
The nature of assay [11]: viability gain of MRP-1-high H69AR cells under doxorubicin, pilot screen, MRP-1 activator project, CellTiter-Glo, duplicate (AID 807;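 active means viability increase at or above a cutoff of the median across tested compounds plus 3 SD, cut at about 8.5% in these data, passing the limit was not always enough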;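 further: compound pretreatment 18-22 h then 72 h combined with doxorubicin; 0% = doxorubicin alone and 100% = vehicle without doxorubicin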). The note with it: H69AR viability with doxorubicin, CellTiter-Glo luminescence; at 10 µM; stronger effect = higher value.
Assay [12] in a line: growth suppression of beta-catenin knockout HCT116, pilot screen, human colon tumor cells (AID 823;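 active means cell viability at or below a set limit in both duplicate runs, the limit being the all-compound median minus 4 SD, cut at about 23% in these data, passing the limit was not always enough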;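 further: 0% = wells killed by 20 µM Hyamine and 100% = untreated DMSO cell wells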). The note with it: CellTiter-Glo, 60 h, at 10 µM, stronger effect = lower value.
Assay [13] can be described thus: growth suppression of PTEN-deleted HCT116, pilot screen, cell-based, HCT116 clonal line, CellTiter-Glo (AID 824).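 Further: 0% = 20 µM Hyamine control and 100% = vehicle cell control.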 The note with it: 60 h, at 10 µM, stronger effect = lower value.
Assay [14] in a line: inhibitors of the yeast RAM network, pilot screen, dse1pr::URA3 reporter, 5-FOA selection (AID 869;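 active means inhibition over a set limit, the all-compound mean plus 3 SD, in both replicate runs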;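 further: 0% = DMSO wells with no growth and 100% = 10 µM 1-NA-PP1 with full growth; RAM network block rescues cells from 5-FOA so hits raise OD615 growth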). The conditions noted are these: S. cerevisiae dse1pr::URA3 5-FOA growth, OD615, 2 d; at 10 µM; stronger effect = higher value; strain carries analog-sensitive mutant Cbk1 kinase.
The nature of assay [15]: RAM signaling pathway blockade in yeast – S. cerevisiae, Pdr1DBD-CYC8 efflux-inhibited sensitized strain, primary screen (AID 1298;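 active means RAM network inhibition above 8.4% in each of two replicates, 3 SD over the compound average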;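 further: 0% = DMSO untreated cells without growth and 100% = 10 µM 1-NA-PP1 full growth; higher means more yeast growth rescued from 5-FOA killing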). The note with it: S. cerevisiae cbk1-as DSE1-URA3 strain, 5-FOA growth OD615, 2 d; at 50 µM; stronger effect = higher value.
Where [16] appears, read: H69AR cells + 2 uM doxorubicin, measured here: viability with 2 uM doxorubicin, stronger effect = lower value.
[17] abbreviates: H69AR cells, compound alone cytotoxicity.

Results filed as inconclusive are left out. The source made the active and inactive calls.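 How the source made its calls, unless noted: active means viability at or below 27.92% in each of two runs, the all-compound median minus 4 SD; inconclusive means no clear call, values can overlap the other calls; inactive means the rest.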

Sequence of Receptor tyrosine-protein kinase erbB-2 (Homo sapiens) (P04626 whole entry, looked up): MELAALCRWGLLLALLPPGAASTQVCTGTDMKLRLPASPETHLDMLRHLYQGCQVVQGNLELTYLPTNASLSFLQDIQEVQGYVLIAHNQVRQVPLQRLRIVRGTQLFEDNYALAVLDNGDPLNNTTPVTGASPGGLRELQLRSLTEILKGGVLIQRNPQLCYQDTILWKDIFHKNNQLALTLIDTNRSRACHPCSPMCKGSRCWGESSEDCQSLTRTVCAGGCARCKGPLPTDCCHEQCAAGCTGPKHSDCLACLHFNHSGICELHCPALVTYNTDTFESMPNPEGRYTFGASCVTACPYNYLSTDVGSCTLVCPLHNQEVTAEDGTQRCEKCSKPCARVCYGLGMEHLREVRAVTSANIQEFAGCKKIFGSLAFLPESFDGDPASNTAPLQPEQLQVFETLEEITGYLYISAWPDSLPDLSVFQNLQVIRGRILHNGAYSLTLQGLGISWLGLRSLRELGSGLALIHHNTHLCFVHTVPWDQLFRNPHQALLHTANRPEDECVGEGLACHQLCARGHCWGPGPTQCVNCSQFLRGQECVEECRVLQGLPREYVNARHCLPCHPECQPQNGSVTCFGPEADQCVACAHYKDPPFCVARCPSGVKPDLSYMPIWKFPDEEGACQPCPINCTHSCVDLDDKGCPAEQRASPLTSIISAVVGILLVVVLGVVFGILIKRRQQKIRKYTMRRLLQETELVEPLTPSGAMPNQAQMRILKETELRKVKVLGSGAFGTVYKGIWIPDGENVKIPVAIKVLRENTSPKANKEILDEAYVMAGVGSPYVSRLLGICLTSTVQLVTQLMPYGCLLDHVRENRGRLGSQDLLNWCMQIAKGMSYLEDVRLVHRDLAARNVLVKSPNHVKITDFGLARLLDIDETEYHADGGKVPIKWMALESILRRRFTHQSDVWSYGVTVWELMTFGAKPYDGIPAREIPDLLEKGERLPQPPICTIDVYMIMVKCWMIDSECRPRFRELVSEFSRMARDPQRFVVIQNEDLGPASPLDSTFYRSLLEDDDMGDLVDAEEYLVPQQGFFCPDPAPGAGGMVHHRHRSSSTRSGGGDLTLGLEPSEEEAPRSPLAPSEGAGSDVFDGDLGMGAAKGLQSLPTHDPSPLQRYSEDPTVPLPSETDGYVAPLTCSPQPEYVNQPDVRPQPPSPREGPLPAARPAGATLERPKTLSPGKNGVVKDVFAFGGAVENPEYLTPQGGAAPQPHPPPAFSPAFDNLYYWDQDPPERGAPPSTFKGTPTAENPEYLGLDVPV

On to `O=C(O)c1ccc2c(c1)C(=O)N(c1ccc(Cl)cn1)C2=O`, for which the viability in [1] was 98%; in assay [3] it was 98% (inactive); in assay [4], 105% (inactive); in [5], 87.2% (inactive); in assay [6] (setting [16]) it was 88.2%; in assay [6] (setting [17]), 87.2%. For the same compound, the viability was 102% (inactive) in [12] and 96.2% (inactive) in assay [13]. Further, in [2], the Her2 level was 111% (inactive). In addition, the differential viability (reversal) in assay [6] (H69AR cells + 2 uM doxorubicin) is -0.91% (inactive). In addition, the inhibition is -5.47% (inactive) in assay [7], 0.33% (inactive) in assay [8] and 1.22% (inactive) in assay [14]. The values for the growth inhibition in assay [9] and in assay [10] were -12.8% (inactive) and -10.8% (inactive), respectively. The viability increase in [11] is -2.33% (inactive). The RAM network inhibition in [15] is -0.74% (inactive).
With `COc1ccc(CN2C(=O)CN=C2Nc2ccc(C)cc2C)cc1`, the viability in assay [1] is 85%; in [3], 85% (inactive); in assay [4], 103% (inactive); in [5], 84.9% (inactive); in [6] (setting [16]), 77.8%; in assay [6] (setting [17]), 84.9%. The viability in assay [12] was 101% (inactive); in [13] it was 89.4% (inactive). Moreover, in [2], the Her2 level was 91% (inactive). Further, the differential viability (reversal) in assay [6] (H69AR cells + 2 uM doxorubicin) was 7.04% (inactive). The inhibition in assay [7] is -3.82% (inactive); in assay [8], -0.73% (inactive); in assay [14], 3.82% (inactive). The growth inhibition in [9] is -7.07% (inactive); in assay [10], -12.2% (inactive). The viability increase in [11] is -1.49% (inactive). The RAM network inhibition in [15] was 5.11% (inactive).
As to `CCOc1ccc(Cn2nnc(C(=O)NCc3ccc(OC)cc3)c2N)cc1`, the viability is 95% in assay [1]; 95% (inactive) in [3]; 74.3% (inactive) in assay [4]; 89.5% (inactive) in [5]; 91.6% in [6] (setting [16]); 89.5% in assay [6] (setting [17]). Further, the viability is 95.8% (inactive) in assay [12] and 94.8% (inactive) in assay [13]. Further, the Her2 level in assay [2] was 102% (inactive). Also, the differential viability (reversal) in assay [6] (H69AR cells + 2 uM doxorubicin) was -2.11% (inactive). Also, the figures for the inhibition in assay [7], in [8] and in assay [14] were -4.67% (inactive), -4.33% (inactive) and 2.19% (inactive), respectively. Besides, the growth inhibition in assay [9] was -3.91% (inactive); in assay [10], -6.16% (inactive). Besides, the viability increase in assay [11] was -0.43% (inactive). Besides, the RAM network inhibition in [15] is 4.7% (inactive).
Consider `COc1ccc(-n2c(Cc3cccn3C)nnc2SCC(=O)Nc2ccccc2)cc1`, for which the viability is 88.5% in [1]; 88.5% (inactive) in [3]; 99% (inactive) in assay [4]; 82.2% (inactive) in assay [5]; 88.9% in [6] (setting [16]); 82.2% in [6] (setting [17]). For the same compound, the viability in assay [12] was 99.5% (inactive); in [13], 85.3% (inactive). The Her2 level in [2] was 104% (inactive). Besides, the differential viability (reversal) in assay [6] (H69AR cells + 2 uM doxorubicin) was -6.77% (inactive). Also, the inhibition in assay [7] was -5.87% (inactive); in assay [8], 4% (inactive); in assay [14] it was 2.68% (inactive). Further, the growth inhibition in assay [9] was 1.29% (inactive); in assay [10] it was 15.6% (inactive). The viability increase in assay [11] was -2.51% (inactive). The RAM network inhibition in assay [15] is 2.14% (inactive).
For `O=C(C1CCN(c2nnc(-n3cccc3)s2)CC1)N1CCOCC1`, the viability is 84% in assay [1]; 84% (inactive) in [3]; 86.2% (inactive) in assay [4]; 87.5% (inactive) in [5]; 87.3% in assay [6] (setting [16]); 87.5% in [6] (setting [17]). The figures for the viability in assay [12] and in assay [13] were 101% (inactive) and 96.7% (inactive), respectively. For the same compound, the Her2 level in [2] was 80% (inactive). Also, the differential viability (reversal) in [6] (H69AR cells + 2 uM doxorubicin) is 0.17% (inactive). Besides, the inhibition in assay [7] was -5.2% (inactive); in assay [8], -1.67% (inactive); in assay [14] it was 1.83% (inactive). The growth inhibition was -0.63% (inactive) in assay [9] and -1.73% (inactive) in [10]. Moreover, in [11], the viability increase was 0.27% (inactive). Besides, the RAM network inhibition in assay [15] was 6.37% (inactive).

The viability is a read-out of living cells in per cent, often relative to untreated cells. The term inhibition denotes the change of the read-out against control, counted positive when it falls.

The values above are taken from PubChem BioAssay.
